In PubChem BioAssay (NCATS):
Results filed as inconclusive are left out. Values without a mark were called inactive. The call rests on the fitted dose curve; in most records, active means well fitted activation curve with a large enough effect; inconclusive means small, poorly fitted or top-dose-only effect; inactive means flat fitted curve, though single readings scatter.

Assay: Primary redox qHTS assay for identification of artifact compounds. (AID 1845223)
Conditions: Amplex Red/HRP redox cycling with DTT, fluorescence; series mostly up to 53.8 µM; redox activity (% of DA3003): at the top concentration
Excerpt: PI: Alexander Tropsha Ph.D.
UNC Eshelman School of Pharmacy
University of North Carolina, Chapel Hill, North Carolina
Hits from high-throughput screening (HTS) of chemical libraries are often false positives due to their interference with the assay detection technology. In response to this problem, we generated the largest publicly available library of chemical liabilities and developed a free webtool to predict HTS artifacts, both of which are described herein. More specifically, we generated, curated, and integrated HTS datasets for thiol reactivity, redox activity, and luciferase (firefly and nano) activity. Using these curated datasets, we developed and validated several Quantitative Structure-Interference Relationship (QSIR) models to predict nuisance behavior. […] These models were employed for virtual profiling of the National Center for Advancing Translational Science's (NCATS) in-house library, and 256 compounds for each assay were selected for the experimental validation of nuisance behavior. The BA for these external predictions ranged from 58 to 78% for compounds within the applicability domains of the models. […] The models developed in this study, along with aggregation models previously developed by our group (SCAM Detective) were implemented in "Liability Predictor," an online tool which may be used as part of chemical library design or for triaging HTS hits. Both the models and the curated datasets are publicly available at https://liability.mml.unc.edu/.
SEQUENCE No. (e.g., 1, 2, 3, etc.); […] (e.g., Cells, Incubation, Reagent, etc.); VALUE; DESCRIPTION.
1; Reagent; 3 uL; Amplex Red and HRP mixture.
2; Compounds and control; 16 nL; Kalypsis pin tool (Wako USA) equipped with a 1536-well pin head. […]
6; Detection; Fluorescence, ViewLux microplate reader, 525 nm excitation, 598 nm emission.
NOTES (numbers refer to Sequence numbers above)
1. 3 uL of a mixture containing Amplex Red (25 uM final concentration) and horseradish peroxidase (HRP; 250 mU/mL final concentration) in assay buffer (HBSS) was dispensed into all wells of a 1536-well assay plate (solid-bottom black plate; Greiner Bio One, Monroe, NC).
2. A Wako Pin-tool (Wako Automation, Richmond, VA) was used to transfer 16 nL of compounds (consisting of 7-plates in qHTS format, final concentration range 18.3 nM to 114 uM) or control DA3003 (final concentration range 1.22 nM to 40 uM).
3. 15 min. incubation at room temperature protected from light.
4. 1 uL of DTT (prepared fresh; final concentration 250 uM) was dispensed for a final assay volume of 4 uL.
5. Plates were centrifuged (121xg, 15 seconds) and incubated for 30 minutes at room temperature protected from light.
6. Samples were read for fluorescence (Ex/Em = 525(20)/598(25) nm) on a ViewLux CCD imager (PerkinElmer). Data were normalized to DMSO (0% activity) and DA3003 (10 uM final concentration; 100% activity) and the resulting percent inhibition data were fitted to a 4-parameter Hill equation using NCATS in-house software.

Structure (SMILES) | redox activity (% of DA3003)
COc1cc(COC2OC(CO)C(O)C(O)C2O)cc(OC)c1O (stereo not given) | -12.8%
Cc1c(N2C(=O)c3ccc(C(=O)O)cc3C2=O)c(=O)n(-c2ccccc2)n1C | -3.29%
C=C1CC/C=C(/CO)C(=O)C[C@@H]2[C@@H]1CC2(C)C | -11.5%
CNC(=O)O[C@H]1COc2ccc(N3CCN(C4COC4)CC3)cc2[C@@H]1NC(=O)c1ccc(F)cc1 | 8.14%
CCOC(=O)N1CCC(NCCNC(=O)c2ccccc2C)CC1 | -1.87%
CC1=CCC2C(C)(CO)CCCC2(C)C1CC12OC1C(O)C(CO)=CC2O (stereo not given) | 14.9%
CC(CO[C@@H]1O[C@H](COC(=O)/C=C/c2ccc(O)c(O)c2)[C@@H](O)[C@H](O)[C@H]1O)C1(O)COC(=O)C1 (stereo not given in full) | -6.89% [at 25.6 µM]
COC(=O)C1=CO[C@@H](O[C@@H]2O[C@H](COC(=O)/C=C/c3cc(OC)c(O)c(OC)c3)[C@@H](O)[C@H](O)[C@H]2O)[C@@H]2C(CO)=CC[C@H]12 | -11.5% [at 25.6 µM]
COc1cc(C[C@H]2COC(=O)[C@@H]2Cc2ccc(O)c(OC)c2)ccc1O | 8.34%
CC(C)[C@H]1CCC(CO)=C[C@@H]1/C=C(\CO)C(=O)O | -11.5%
C[C@@H](OC(=O)/C=C/c1ccc(O)cc1)C1=C[C@]2(C=C[C@@H]3C(C(=O)O)=CO[C@@H](O[C@@H]4O[C@H](CO[C@@H]5O[C@H](CO)[C@@H](O)[C@H](O)[C@H]5O)[C@@H](O)[C@H](O)[C@H]4O)[C@@H]32)OC1=O | -0.495% [at 25.6 µM]
C=CC(C)(CC/C=C(\C)CC/C=C(\C)CC(O)/C=C(\C)C(=O)O)O[C@@H]1O[C@H](CO)[C@@H](O)[C@H](O)[C@H]1O[C@@H]1O[C@H](CO)[C@@H](O)[C@H](O)[C@H]1O (stereo not given in full) | 5.71% [at 25.6 µM]
C=C[C@H]1[C@H](O[C@@H]2O[C@H](CO)[C@@H](O)[C@H](O)[C@H]2O)OC=C(C(=O)OC)[C@H]1C[C@@H]1N[C@H](C(=O)O)Cc2c1[nH]c1ccccc21 | 7.24% [at 25.6 µM]
C[C@]1(O)CC[C@@H]2C(C(=O)O)=CO[C@@H](O[C@@H]3O[C@H](COC(=O)c4ccc(O)cc4)[C@@H](O)[C@H](O)[C@H]3O)[C@@H]21 | -9.85% [at 25.6 µM]
C[C@@H]1CC[C@]2(C(=O)O)CC[C@]3(C)C(=CCC4[C@]5(C)C(CC[C@]43C)C(C)(C)[C@@H](O)[C@H](O)[C@@H]5O)C2[C@]1(C)O (stereo not given in full) | 6.32% [at 25.6 µM]
COc1cc(N2CCC(N(C)C)CC2)ccc1Nc1ncc(Cl)c(Nc2ccccc2P(C)(C)=O)n1 | 14.5%
C=CCc1ccc(O[C@@H]2O[C@H](CO[C@@H]3O[C@H](CO)[C@@H](O)[C@H](O)[C@H]3O)[C@@H](O)[C@H](O)[C@H]2O)c(O)c1 | -16.7% [at 25.6 µM]
C=CC1(C)CC2=CCC3C(C)(C(=O)O)CCCC3(C)C2CC1OC(C)=O (stereo not given) | 2.62%
CC(C)=CC/C=C(/C)[C@H]1CC[C@]2(C)[C@@H]1[C@H](O)CC1[C@@]3(C)CC[C@H](O)C(C)(C)[C@@H]3[C@@H](O[C@@H]3O[C@H](CO)[C@@H](O)[C@H](O)[C@H]3O[C@@H]3O[C@@H](C)[C@H](O)[C@@H](O)[C@H]3O)C[C@]12C (stereo not given in full) | -0.963% [at 25.6 µM]
COc1cc(C2Oc3c(OC)cc(CCCO[C@@H]4O[C@H](CO)[C@@H](O)[C@H](O)[C@H]4O)cc3C2CO)ccc1O (stereo not given in full) | -4.44% [at 25.6 µM]

Structure (SMILES) | redox activity (% of DA3003)
CC(O)C(O)/C=C/C=C/C(=O)O[C@@H]1C=C2COC(=O)[C@]2(O)[C@@]2(C)CCCC(C)(C)C12 (stereo not given in full) | -4.04% [at 25.6 µM]
O=C1N(CC2CCCCN2)CCN1c1ccccc1 (stereo not given) | -5.93%
C=C[C@H]1[C@H](O[C@@H]2O[C@H](CO)[C@@H](O)[C@H](O)[C@H]2O)OC=C2C(=O)OCC[C@]21O | -7.67%
OCc1ccccc1O[C@@H]1O[C@H](CO)[C@@H](O)[C@H](O)[C@H]1O | -0.102%
CC1(C)CC2C(C1)C1(C)CCC13OC3(CO)C2O (stereo not given) | -0.985%
O=S(=O)(Nc1ccc(C(O)(C(F)(F)F)C(F)(F)F)cc1)c1cccs1 | -1.74%
CC(=O)C1CCC2(C)C3=C(CCC12C)C1(C)CCC(=O)C(C)(C)C1CC3 (stereo not given) | 17.1%
CCOc1c2c(c(OCC)c3ccccc13)C(=O)N(c1ccc(CC(=O)NS(=O)(=O)c3ccccc3)cc1)C2 | -0.704%
CC(C)C1=CC2=CCC3[C@](C)(CCC[C@@]3(C)C(=O)O)C2CC1O (stereo not given in full) | -4.87%
COc1cccc(-n2nc(C(=O)O)cc2-c2ccc(C3CCCCC3)c(Cl)c2)c1 | -3.45%
C=C1CC2C3(C)C(O)CC(=O)C(C)(C)C3C(OC(C)=O)C(OC(C)=O)C2(C)C2C(=O)OC(C)(C(=O)OC)C(=O)C12C (stereo not given) | -2.49% [at 25.6 µM]
CC(O)(CC(=O)O)CC(=O)O[C@@H]1[C@@H](O)[C@H](OCCc2ccccc2)O[C@H](CO)[C@H]1O (stereo not given in full) | -17.1% [at 25.6 µM]
CCNC(=O)CCC/C=C\C[C@@H]1[C@@H](/C=C/C(O)CCc2ccccc2)[C@@H](O)C[C@@H]1O (stereo not given in full) | 12.6%
C=CC1(C)C=C2C(=O)CC3C(C)(C)CCCC3(C(=O)O)C2(O)CC1 (stereo not given) | 19.1%
C=C1CCC2C(C)(C)C(O)CCC2(C)C1CCC(C)CCOC(=O)CCC(=O)O (stereo not given) | 5.34% [at 25.6 µM]
CO/N=C(/C(=O)N[C@@H]1C(=O)N2C(C(=O)O)=C(CSC(=O)c3ccco3)CS[C@H]12)c1csc(N)n1 | 10.3%
Cc1cc(N2CCCCC2)nc2ccccc12 | -0.569%
CO[C@@H]1COCC[C@@H]1N[C@@H]1CC[C@@](C(=O)N2CCc3ncc(C(F)(F)F)cc3C2)(C(C)C)C1 | -1.83% [at 25.6 µM]
COC(=O)C1C(c2ccc(O)cc2)C(C(=O)OC)C1c1ccc(O)cc1 (stereo not given) | 2.03%
OC[C@H]1O[C@@H](Oc2cc(O)cc(/C=C/c3ccc(O)cc3)c2)[C@H](O)[C@@H](O)[C@@H]1O | -6.76%
